Growth inhibition data for eight molecules are collected here from PubChem BioAssay (NCI).

This is part of a sample that, as a whole, favours compounds with a hit. Of some 79,000 tested, about 15% had one in any assay. Unmarked numbers belong to inactive results. Active and inactive are the calls of the source. Cut-off read from the data, not from the text of the source: active = growth inhibition above about 70%; inactive = the rest.

The nature of the assay: NCI Yeast Anticancer Drug Screen. Data for the rad52 strain (AID 147).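 Note: 0% = growth of vehicle-treated control cultures.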 To be noted: S. cerevisiae rad52 mutant growth inhibition, active compounds read high. On the procedure:
Growth inhibition of yeast strains with defined genetic alterations is measured as a screen for potential anti-cancer activity. Selected strains with alterations in DNA damage repair or cell cycle control were exposed to compounds and growth inhibition was measured relative to vehicle treated controls. The strain used in this assay is rad52

On to `NC(=S)N/N=C1\c2ccccc2CCC1CCC1(O)CCc2ccccc2C1=O` (stereo not given), for which the growth inhibition (at 1.2 µM) was 43%; the growth inhibition (at 3.7 µM) is 47%; the growth inhibition (at 11.0 µM) was 55%; the growth inhibition (at 33.0 µM) is 86% (active); the growth inhibition (at 100.0 µM) was 85% (active).

As to `Cc1cc(Cl)ccc1NC(=O)/C(Cl)=C(/Cl)C(=O)O`, the growth inhibition (at 1.2 µM) was 2%; the growth inhibition (at 3.7 µM) is 6%; the growth inhibition (at 11.0 µM) is 21%; the growth inhibition (at 33.0 µM) is 70% (active); the growth inhibition (at 100.0 µM) was 99% (active).

With `O=C(C(Cl)=C(N1CCCCC1)N1CCCCC1)C(Cl)Cl`, the growth inhibition runs as follows: (at 1.2 µM) 2%; (at 3.7 µM) 6%; (at 11.0 µM) 5%; (at 33.0 µM) 3%; (at 100.0 µM) 2%.

On to `O=S(=O)(c1ccccc1)N1CN2CN(C1)CN(S(=O)(=O)c1ccccc1)C2`, for which the growth inhibition is, setting by setting: (at 1.2 µM) -10%; (at 3.7 µM) -2%; (at 11.0 µM) -15%; (at 33.0 µM) -8%; (at 100.0 µM) -5%.

Regarding `O=c1c2ccccc2nc(-c2ccc(Cl)cc2)n1O`, the growth inhibition reads like this: (at 1.2 µM) 81% (active); (at 3.7 µM) 95% (active); (at 11.0 µM) 96% (active); (at 33.0 µM) 96% (active); (at 100.0 µM) 94% (active).

Consider `CC1(C)OC(=O)C(=Cc2ccc([N+](=O)[O-])s2)C(=O)O1`, for which the growth inhibition by setting is: (at 1.2 µM) -17%; (at 3.7 µM) -35%; (at 11.0 µM) -31%; (at 33.0 µM) -14%; (at 100.0 µM) 98% (active).

On to `COc1ccc(C(C)c2cc3c(cc2OCC(C)=O)OCO3)cc1` (stereo not given), for which the growth inhibition is, setting by setting: (at 1.2 µM) -3%; (at 3.7 µM) 0%; (at 11.0 µM) 1%; (at 33.0 µM) -1%; (at 100.0 µM) 73% (active).

Turning to `O=[N+]([O-])[O][Sn]([O][Sn]([O][N+](=O)[O-])([c]1ccccc1)[c]1ccccc1)([c]1ccccc1)[c]1ccccc1`, the growth inhibition (at 1.2 µM) was 6%; the growth inhibition (at 3.7 µM) is 9%; the growth inhibition (at 11.0 µM) was 13%; the growth inhibition (at 33.0 µM) was 32%; the growth inhibition (at 100.0 µM) was 57%.
